The source of these data is PMC7862700, “An all-to-all approach to the identification of sequence-specific readers for epigenetic DNA modifications on cytosine”.

Holding throughout (assay): DAPPL (digital affinity profiling via proximity ligation, sequencing); 10 mM Tris-HCl pH 7.5, 50 mM NaCl, 1 mM DTT, 4% glycerol, room temperature, 30 min; GST-TFs on glutathione beads, 16-mer random dsDNA library, 0.1% formaldehyde crosslink after washing; high values mean tight binding
One test addresses T1, FEV (Homo sapiens, UniProt Q99581 1-238).
T1 sequence: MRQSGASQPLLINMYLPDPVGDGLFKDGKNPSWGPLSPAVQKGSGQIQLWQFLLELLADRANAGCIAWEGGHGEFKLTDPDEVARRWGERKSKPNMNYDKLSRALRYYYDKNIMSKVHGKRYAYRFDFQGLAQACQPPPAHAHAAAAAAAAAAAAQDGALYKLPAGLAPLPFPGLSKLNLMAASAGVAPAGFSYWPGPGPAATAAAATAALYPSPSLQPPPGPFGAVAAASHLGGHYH
Conditions: protein: recombinant; tags: N-terminal GST; dsDNA, one strand shown. In outline:
(§1)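 Binding signal is each hexamer's read frequency for a factor divided by its frequency in the tag-only sample. The factors were GST-fused human transcription factors from yeast, captured on glutathione beads, DNA-barcoded and pooled with that sample. Pools were incubated with 200 nmole of a random double-stranded 16-mer DNA library in Tris/NaCl/DTT/glycerol buffer at room temperature for 30 min, then washed, crosslinked with 0.1% formaldehyde, proximity-ligated with BsaI/T4 ligase (1 h, 37 °C), PCR-amplified and sequenced on an Illumina NextSeq500.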

A further test deals with ETV5 (Homo sapiens, UniProt P41161 1-510). Conditions: protein: recombinant; tags: N-terminal GST; dsDNA, one strand shown. In outline: as §1
Another test has as its target HSF1 (Homo sapiens, UniProt Q00613 1-529). To be noted: protein: recombinant; tags: N-terminal GST; chain copies: 3; dsDNA, one strand shown. In short, it runs like this:
as §1

A further test has as its target T2, SPIC (Homo sapiens, UniProt Q8N5J4 1-248).
T2 sequence: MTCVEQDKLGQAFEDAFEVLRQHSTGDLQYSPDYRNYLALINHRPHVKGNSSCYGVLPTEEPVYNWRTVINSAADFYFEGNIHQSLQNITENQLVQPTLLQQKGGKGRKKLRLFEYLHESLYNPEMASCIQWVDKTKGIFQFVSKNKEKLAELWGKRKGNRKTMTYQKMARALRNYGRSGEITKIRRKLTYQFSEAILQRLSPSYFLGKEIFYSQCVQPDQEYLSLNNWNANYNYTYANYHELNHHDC
Conditions: protein: recombinant; tags: N-terminal GST; dsDNA, one strand shown. In outline: as §1

The target in another test is ELF4 (Homo sapiens, UniProt Q99607 1-663). To be noted: protein: recombinant; tags: N-terminal GST; dsDNA, one strand shown. In outline:
as §1

For a further test, the target named is T3, ELK4 (Homo sapiens, UniProt P28324-2 1-405).
T3 sequence: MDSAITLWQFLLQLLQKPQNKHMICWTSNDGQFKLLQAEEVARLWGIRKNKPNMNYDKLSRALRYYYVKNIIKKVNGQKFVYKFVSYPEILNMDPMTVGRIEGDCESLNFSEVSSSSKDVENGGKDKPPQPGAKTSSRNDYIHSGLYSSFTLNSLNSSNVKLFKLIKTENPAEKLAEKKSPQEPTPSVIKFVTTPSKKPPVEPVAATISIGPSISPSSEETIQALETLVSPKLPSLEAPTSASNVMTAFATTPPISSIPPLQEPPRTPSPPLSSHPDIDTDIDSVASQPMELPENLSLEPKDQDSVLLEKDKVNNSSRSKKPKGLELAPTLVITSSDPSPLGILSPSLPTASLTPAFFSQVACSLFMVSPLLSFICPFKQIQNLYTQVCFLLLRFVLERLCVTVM
Conditions: protein: recombinant; tags: N-terminal GST; dsDNA, one strand shown. In short, it runs like this: as §1

In the next test the target is T4, ETV2 (Homo sapiens, UniProt O00321 1-342).
T4 sequence: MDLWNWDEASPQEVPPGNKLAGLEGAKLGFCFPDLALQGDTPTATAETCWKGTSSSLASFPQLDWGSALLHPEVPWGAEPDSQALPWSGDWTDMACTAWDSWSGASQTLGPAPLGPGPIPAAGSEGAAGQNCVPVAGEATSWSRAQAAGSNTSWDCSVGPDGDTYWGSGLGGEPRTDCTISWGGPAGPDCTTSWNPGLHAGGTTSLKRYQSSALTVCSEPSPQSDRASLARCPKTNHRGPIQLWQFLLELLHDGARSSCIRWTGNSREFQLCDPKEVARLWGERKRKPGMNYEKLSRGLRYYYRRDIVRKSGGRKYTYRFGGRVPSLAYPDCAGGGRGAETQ
Conditions: protein: recombinant; tags: N-terminal GST; dsDNA, one strand shown. In outline: as §1

Another test has as its target T5, ELF3 (Homo sapiens, UniProt P78545 1-371).
T5 sequence: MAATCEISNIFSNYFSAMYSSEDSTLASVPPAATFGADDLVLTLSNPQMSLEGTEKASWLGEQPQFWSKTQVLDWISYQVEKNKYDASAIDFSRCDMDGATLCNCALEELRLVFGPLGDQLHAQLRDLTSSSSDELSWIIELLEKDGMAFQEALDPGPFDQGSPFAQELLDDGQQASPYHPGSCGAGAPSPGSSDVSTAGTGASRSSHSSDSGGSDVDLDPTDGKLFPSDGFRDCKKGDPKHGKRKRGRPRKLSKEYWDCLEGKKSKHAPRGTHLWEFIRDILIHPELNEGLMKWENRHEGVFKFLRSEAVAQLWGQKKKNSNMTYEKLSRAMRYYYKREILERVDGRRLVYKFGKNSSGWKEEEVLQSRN
Conditions: protein: recombinant; tags: N-terminal GST; dsDNA, one strand shown. In short, it runs like this: as §1

The target in the next test is CRX (Homo sapiens, UniProt O43186 1-299). Conditions: protein: recombinant; tags: N-terminal GST; dsDNA, one strand shown. In short, it runs like this:
as §1

Another test has as its target ETV1 (Homo sapiens, UniProt P50549 1-477). To be noted: protein: recombinant; tags: N-terminal GST; dsDNA, one strand shown. In short, it runs like this:
as §1

The next test concerns the target T6, ERF (Homo sapiens, UniProt P50548 1-548).
T6 sequence: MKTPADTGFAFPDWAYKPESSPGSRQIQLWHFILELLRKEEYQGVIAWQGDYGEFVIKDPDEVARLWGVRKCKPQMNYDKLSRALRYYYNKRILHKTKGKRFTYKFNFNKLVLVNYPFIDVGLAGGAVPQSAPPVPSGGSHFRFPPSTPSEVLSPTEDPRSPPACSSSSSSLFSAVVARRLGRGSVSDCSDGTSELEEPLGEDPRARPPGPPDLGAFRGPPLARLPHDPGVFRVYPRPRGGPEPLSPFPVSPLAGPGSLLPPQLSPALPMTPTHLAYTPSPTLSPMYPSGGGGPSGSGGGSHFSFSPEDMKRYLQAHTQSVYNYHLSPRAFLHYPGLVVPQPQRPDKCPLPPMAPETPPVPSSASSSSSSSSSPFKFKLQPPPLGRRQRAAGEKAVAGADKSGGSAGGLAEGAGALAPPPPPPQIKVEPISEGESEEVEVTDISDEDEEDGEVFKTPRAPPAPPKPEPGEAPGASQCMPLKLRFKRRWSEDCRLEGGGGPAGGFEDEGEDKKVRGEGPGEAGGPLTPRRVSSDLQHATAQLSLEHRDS
Conditions: protein: recombinant; tags: N-terminal GST; dsDNA, one strand shown. In outline:
as §1

A further test has as its target T7, ETV3L (Homo sapiens, UniProt Q6ZN32 1-361).
T7 sequence: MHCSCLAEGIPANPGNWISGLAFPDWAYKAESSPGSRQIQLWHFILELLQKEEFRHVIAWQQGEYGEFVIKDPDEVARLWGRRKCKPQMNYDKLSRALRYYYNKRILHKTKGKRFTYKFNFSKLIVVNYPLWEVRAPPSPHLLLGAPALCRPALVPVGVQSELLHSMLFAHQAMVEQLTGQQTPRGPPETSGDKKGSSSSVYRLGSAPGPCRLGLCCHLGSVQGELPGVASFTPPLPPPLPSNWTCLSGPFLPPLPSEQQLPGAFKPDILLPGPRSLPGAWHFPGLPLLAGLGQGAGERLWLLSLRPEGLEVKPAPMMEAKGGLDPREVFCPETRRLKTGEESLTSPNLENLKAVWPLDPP
Conditions: protein: recombinant; tags: N-terminal GST; dsDNA, one strand shown. In outline:
as §1

In another test the target is T8, ETS2 (Homo sapiens, UniProt P15036 1-469).
T8 sequence: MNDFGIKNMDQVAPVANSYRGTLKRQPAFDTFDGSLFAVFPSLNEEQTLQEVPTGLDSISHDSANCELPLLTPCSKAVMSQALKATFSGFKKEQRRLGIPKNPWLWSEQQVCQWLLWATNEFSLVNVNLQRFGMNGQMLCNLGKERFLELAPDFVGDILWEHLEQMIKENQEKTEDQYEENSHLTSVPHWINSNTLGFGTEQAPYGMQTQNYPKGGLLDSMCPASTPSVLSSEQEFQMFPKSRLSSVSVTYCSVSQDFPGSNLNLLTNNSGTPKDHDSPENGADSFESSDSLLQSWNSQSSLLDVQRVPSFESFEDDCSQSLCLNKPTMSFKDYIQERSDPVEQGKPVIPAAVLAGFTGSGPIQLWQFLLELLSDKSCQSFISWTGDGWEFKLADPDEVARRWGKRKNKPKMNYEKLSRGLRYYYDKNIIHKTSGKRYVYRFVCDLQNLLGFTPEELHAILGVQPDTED
To be noted: protein: recombinant; tags: N-terminal GST; dsDNA, one strand shown. In short, it runs like this: as §1

The target of a further test is T9, SPDEF (Homo sapiens, UniProt O95238 1-335).
T9 sequence: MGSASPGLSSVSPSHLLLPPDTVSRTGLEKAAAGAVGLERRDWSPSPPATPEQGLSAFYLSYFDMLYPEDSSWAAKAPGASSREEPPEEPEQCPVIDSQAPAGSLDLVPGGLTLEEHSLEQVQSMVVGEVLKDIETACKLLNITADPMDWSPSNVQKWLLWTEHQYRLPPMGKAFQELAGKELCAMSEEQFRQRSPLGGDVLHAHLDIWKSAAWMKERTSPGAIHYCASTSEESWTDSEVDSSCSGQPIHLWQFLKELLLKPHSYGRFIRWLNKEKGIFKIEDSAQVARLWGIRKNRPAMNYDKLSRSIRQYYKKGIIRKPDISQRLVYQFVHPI
To be noted: protein: recombinant; tags: N-terminal GST; dsDNA, one strand shown. In outline: as §1

A further test addresses T10, ETV7 (Homo sapiens, UniProt Q9Y603 1-341).
T10 sequence: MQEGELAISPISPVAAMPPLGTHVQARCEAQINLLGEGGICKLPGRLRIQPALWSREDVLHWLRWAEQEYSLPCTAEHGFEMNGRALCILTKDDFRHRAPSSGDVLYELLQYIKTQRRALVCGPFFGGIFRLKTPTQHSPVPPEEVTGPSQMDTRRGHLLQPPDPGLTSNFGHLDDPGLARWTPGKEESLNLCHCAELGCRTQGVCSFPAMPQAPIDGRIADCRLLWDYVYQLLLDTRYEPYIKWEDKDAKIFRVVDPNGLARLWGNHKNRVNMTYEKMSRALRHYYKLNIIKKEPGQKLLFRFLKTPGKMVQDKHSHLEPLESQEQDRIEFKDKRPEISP
To be noted: protein: recombinant; tags: N-terminal GST; dsDNA, one strand shown. In short, it runs like this: as §1

A further test concerns the target T11, ELF5 (Homo sapiens, UniProt Q9UKW6-2 1-255).
T11 sequence: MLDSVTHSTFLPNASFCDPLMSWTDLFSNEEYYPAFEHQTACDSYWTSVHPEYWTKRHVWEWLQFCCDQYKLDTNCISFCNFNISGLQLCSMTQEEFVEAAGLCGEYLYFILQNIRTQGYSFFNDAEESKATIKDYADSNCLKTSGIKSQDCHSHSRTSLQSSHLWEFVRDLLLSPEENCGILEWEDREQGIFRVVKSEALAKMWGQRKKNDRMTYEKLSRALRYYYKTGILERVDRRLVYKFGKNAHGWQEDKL
Conditions: protein: recombinant; tags: N-terminal GST; dsDNA, one strand shown. In short, it runs like this:
as §1

A further test has as its target T12, ETV3 (Homo sapiens, UniProt P41162-2 1-143).
T12 sequence: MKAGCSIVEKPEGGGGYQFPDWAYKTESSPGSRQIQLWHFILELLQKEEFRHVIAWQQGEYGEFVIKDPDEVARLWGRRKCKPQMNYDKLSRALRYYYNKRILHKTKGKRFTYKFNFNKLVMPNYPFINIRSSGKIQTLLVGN
To be noted: protein: recombinant; tags: N-terminal GST; dsDNA, one strand shown. In outline: as §1

A further test addresses ETV6 (Homo sapiens, UniProt P41212 1-452). Conditions: protein: recombinant; tags: N-terminal GST; dsDNA, one strand shown. In outline: as §1

Chain of CRX (O43186 whole entry): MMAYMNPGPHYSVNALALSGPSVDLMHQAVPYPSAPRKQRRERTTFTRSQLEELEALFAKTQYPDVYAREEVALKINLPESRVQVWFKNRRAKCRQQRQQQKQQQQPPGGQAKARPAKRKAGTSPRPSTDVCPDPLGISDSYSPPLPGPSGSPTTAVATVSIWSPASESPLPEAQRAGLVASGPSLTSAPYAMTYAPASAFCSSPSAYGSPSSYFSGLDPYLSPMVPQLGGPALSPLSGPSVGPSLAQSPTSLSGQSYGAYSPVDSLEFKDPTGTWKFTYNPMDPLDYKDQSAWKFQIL
Chain of ELF4 (Q99607 whole entry): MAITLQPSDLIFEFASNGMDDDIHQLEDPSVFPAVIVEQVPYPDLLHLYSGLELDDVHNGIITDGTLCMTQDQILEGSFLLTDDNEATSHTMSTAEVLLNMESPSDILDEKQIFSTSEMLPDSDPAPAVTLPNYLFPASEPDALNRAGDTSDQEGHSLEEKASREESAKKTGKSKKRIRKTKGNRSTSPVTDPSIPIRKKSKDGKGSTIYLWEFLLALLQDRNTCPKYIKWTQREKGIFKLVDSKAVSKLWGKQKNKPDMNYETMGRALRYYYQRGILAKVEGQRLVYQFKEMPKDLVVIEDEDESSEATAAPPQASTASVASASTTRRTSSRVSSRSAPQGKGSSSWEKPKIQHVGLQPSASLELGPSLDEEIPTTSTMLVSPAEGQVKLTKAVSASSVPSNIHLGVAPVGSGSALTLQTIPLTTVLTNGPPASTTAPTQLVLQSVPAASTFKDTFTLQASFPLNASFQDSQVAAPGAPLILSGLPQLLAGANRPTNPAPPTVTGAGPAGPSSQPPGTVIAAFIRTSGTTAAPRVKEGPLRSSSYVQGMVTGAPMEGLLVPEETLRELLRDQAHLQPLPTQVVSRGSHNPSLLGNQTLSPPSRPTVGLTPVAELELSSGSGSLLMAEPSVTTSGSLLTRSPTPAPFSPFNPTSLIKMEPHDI
Chain of ETV6 (P41212 whole entry): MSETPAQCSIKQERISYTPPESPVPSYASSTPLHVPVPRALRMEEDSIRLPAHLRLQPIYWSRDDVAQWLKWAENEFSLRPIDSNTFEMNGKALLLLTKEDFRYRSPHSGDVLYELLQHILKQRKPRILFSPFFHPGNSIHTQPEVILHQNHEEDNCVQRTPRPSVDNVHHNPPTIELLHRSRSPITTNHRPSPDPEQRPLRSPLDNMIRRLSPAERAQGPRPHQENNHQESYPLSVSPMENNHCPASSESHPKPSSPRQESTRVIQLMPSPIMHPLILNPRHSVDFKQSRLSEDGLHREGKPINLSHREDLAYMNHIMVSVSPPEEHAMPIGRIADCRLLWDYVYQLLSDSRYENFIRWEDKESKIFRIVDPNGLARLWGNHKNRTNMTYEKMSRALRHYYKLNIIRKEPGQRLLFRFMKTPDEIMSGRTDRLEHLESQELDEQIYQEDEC
Chain of ETV1 (P50549 whole entry): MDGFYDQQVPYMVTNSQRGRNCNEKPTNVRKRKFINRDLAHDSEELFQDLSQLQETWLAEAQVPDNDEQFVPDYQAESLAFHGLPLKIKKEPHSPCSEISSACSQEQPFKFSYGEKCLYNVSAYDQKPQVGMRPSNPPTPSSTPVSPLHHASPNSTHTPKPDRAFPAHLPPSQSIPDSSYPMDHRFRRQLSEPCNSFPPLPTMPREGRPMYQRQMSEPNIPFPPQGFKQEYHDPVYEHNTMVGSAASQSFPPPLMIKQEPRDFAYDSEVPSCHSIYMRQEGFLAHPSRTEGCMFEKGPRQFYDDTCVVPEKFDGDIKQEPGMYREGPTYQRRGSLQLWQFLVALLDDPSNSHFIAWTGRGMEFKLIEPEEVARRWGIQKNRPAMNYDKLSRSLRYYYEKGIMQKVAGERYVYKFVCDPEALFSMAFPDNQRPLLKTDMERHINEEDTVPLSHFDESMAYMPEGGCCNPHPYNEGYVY
Chain of ETV5 (P41161 whole entry): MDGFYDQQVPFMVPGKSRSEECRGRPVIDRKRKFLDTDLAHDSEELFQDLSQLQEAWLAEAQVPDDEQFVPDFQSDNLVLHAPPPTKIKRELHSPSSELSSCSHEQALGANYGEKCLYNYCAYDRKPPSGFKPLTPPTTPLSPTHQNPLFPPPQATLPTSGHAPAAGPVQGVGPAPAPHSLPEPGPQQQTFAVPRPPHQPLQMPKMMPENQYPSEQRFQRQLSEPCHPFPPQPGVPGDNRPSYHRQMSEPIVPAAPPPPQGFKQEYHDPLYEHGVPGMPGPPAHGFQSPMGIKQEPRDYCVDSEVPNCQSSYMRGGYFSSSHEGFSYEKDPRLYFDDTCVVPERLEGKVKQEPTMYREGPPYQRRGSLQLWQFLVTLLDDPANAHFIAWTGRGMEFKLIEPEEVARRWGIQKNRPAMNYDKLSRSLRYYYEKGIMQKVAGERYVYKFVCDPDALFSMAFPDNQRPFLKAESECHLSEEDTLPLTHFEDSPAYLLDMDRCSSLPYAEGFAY
Chain of HSF1 (Q00613 whole entry): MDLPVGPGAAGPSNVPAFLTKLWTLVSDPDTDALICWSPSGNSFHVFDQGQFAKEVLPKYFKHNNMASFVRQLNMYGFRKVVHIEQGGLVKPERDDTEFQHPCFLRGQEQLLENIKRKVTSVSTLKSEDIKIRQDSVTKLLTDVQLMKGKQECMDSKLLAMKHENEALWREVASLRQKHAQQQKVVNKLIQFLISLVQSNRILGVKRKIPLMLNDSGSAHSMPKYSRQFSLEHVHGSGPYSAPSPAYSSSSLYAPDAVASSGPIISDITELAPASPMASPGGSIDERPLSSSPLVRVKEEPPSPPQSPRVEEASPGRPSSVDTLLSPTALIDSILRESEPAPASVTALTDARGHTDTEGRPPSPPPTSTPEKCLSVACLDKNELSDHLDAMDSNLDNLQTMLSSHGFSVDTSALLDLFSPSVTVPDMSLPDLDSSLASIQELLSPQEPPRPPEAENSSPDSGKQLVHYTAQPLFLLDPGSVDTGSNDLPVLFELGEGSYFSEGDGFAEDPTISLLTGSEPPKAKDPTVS

Take CGCTTT: the binding signal is 1.18 fold enrichment (6-mer frequency, TF over GST control) with FEV; 1.21 fold enrichment (6-mer frequency, TF over GST control) with ETV5; 1.11 fold enrichment (6-mer frequency, TF over GST control) with HSF1; 1.17 fold enrichment (6-mer frequency, TF over GST control) in the test with SPIC; 1.31 fold enrichment (6-mer frequency, TF over GST control) in the test with ELF4; 1.17 fold enrichment (6-mer frequency, TF over GST control) with ELK4. Also, the binding signal was 1.09 fold enrichment (6-mer frequency, TF over GST control) with ETV2; 1.22 fold enrichment (6-mer frequency, TF over GST control) in the test with ELF3; 1.37 fold enrichment (6-mer frequency, TF over GST control) with CRX; 1.4 fold enrichment (6-mer frequency, TF over GST control) with ETV1; 1.24 fold enrichment (6-mer frequency, TF over GST control) with ERF; 1.26 fold enrichment (6-mer frequency, TF over GST control) with ETV3L. The binding signal with ETS2 was 1.36 fold enrichment (6-mer frequency, TF over GST control); in the test with SPDEF, 1.2 fold enrichment (6-mer frequency, TF over GST control); with ETV7, 1.4 fold enrichment (6-mer frequency, TF over GST control); in the test with ELF5 it was 1.25 fold enrichment (6-mer frequency, TF over GST control); with ETV3, 1.3 fold enrichment (6-mer frequency, TF over GST control); in the test with ETV6, 1.31 fold enrichment (6-mer frequency, TF over GST control).
